Screens from PubChem BioAssay.
MEKK2 WT-MEK5 = raises or lowers MEK5 binding to wildtype human MEKK2 PB1 domain; binding response (% of control), % at 10 µM; bead flow cytometry, Alexa488-MEK5 binding to MEKK2 WT; actives lie on both sides; actives 1.1% (n = 290,000); AID 1531; in the data active means binding response below about 67% or above about 130%
MEKK2 mut-MEK5 = signal of MEK5 binding to mutant human MEKK2 PB1 domain; bead flow cytometry, Alexa488-MEK5 binding to MEKK2 mutant; percent response, % at 10 µM; actives 0.35% (n = 290,000); in the data active means percent response above about 24%, passing the limit was not always enough
CHT allo act = human CHT allosteric activation; Q9GZV3; CHT-expressing cells, membrane potential dye, choline EC20; stronger effect = higher value; LV-AA mutant CHT in HEK293 cells; B-score at 10 µM; actives 0.49% (n = 310,000);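 active means initial fluorescence not abnormally high and integrated response B-score, plate-corrected, over 3 SD above library mean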
MEKK3 PB1 HTS = MEKK3-MEK5 PB1 interaction, increase or decrease. Q99759. bead-based flow cytometry, Alexa488-MEK5 binding to MEKK3; actives lie on both sides; 0 = blocked by unlabeled MEK5, 100 = vehicle. binding response (% of control), % at 10 µM. actives 1.4% (n = 290,000);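 active means binding response more than 3 SD above or below the average of its plate-row segment, actives on both sides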;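 further: Alexa488 bead fluorescence after subtracting the streptavidin-only scavenger bead signal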
Target sequence (Q99759 whole entry, looked up): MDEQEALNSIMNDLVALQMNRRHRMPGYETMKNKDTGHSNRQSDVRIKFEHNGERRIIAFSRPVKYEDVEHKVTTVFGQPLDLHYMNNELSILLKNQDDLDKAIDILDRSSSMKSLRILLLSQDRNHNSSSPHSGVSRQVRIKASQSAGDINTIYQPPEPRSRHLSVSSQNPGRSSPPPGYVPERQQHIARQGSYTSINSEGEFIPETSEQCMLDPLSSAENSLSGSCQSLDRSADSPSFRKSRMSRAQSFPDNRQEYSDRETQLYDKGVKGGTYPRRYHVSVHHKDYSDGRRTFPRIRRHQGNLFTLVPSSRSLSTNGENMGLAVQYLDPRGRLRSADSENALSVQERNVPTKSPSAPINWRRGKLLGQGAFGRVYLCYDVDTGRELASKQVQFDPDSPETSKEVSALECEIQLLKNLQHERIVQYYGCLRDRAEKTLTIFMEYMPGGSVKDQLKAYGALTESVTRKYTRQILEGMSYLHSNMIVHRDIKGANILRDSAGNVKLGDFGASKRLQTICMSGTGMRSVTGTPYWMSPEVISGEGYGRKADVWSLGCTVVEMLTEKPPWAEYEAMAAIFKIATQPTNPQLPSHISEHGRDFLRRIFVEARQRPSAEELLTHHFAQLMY
Mot1-301 SUMO = blocks SUMOylation pathway, rescuing yeast Mot1-301 growth | S. cerevisiae Mot1-301 growth rescue, ATP luminescence, 38.5C; percent above DMSO median, 100 means doubled | growth rescue, % at 18.8 µM | actives 1% (n = 320,000) | AID 2716;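 active means every valid replicate shows activation above 250% relative to neutral control wells; inactive means the rest, any valid replicate at or below 250%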
CHT inh = inhibitors of human choline transporter CHT. CHT-expressing cells, membrane potential dye, choline response; stronger effect = lower value. actives 0.86% (n = 310,000). AID 488975. Q9GZV3. B-score at 10 µM;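 active means B-score over 3 SD under the library average, and starting fluorescence ratio not unusually high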;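 further: choline stimulus applied at its EC90 after an EC20 pre-addition; B-score computed on integrated fluorescence ratio after choline addition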
MEKK2wt confirm = raises or lowers MEK5 binding to wildtype human MEKK2, retest; shares compounds with MEKK3 PB1 HTS; binding response (% of control), % at 10 µM; actives 2.4% (n = 5,900); bead flow cytometry, Alexa488-MEK5 binding to MEKK2 WT; actives lie on both sides; in the data active means binding response below about 16% or above about 210%; inactive means in between
MEKK2mut-MEK5 = signal of MEK5 binding to mutant human MEKK2, retest. bead flow cytometry, Alexa488-MEK5 binding to MEKK2 mutant. percent response, % at 10 µM. shares compounds with MEKK3 PB1 HTS. actives 2% (n = 5,900); in the data active means percent response mostly above about 71%, no sharp cut-off; inactive means mostly below about 38%;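 further: higher means compound restores mutant binding toward wildtype level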
MEKK3-MEK5 inh = MEKK3-MEK5 PB1 inhibition, single concentration confirmation; shares compounds with MEKK3 PB1 HTS; bead flow cytometry, Alexa488-MEK5 binding to MEKK3; stronger effect = lower value; binding response (% of control), % at 10 µM; actives 1.8% (n = 5,900);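 active means binding response below 72% of control, or above a set upper limit, though filed actives all read lower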
Hits are given with their value; [ ] = dose if it differs, or a comment. This is a sample that favours compounds with a hit; in the whole collection about 4.1% have one here.

Screening CCC1(C)Cc2c(sc3nc(SC)[nH]c(=S)c23)CO1 (stereo not drawn) returned MEKK2 WT-MEK5 inactive, MEKK2 mut-MEK5 inactive, CHT allo act inactive, MEKK3 PB1 HTS inactive, Mot1-301 SUMO inactive and CHT inh inactive.
CC(C)(C)c1cc(C(=O)Nc2ccc(F)cc2)n(Cc2ccc(F)cc2)n1 was read as MEKK2 WT-MEK5 inactive, MEKK2 mut-MEK5 inactive, CHT allo act inactive, MEKK3 PB1 HTS inactive, Mot1-301 SUMO inactive and CHT inh inactive.
`CCOc1ccc(NC(=O)c2ccc(OC)cc2)cc1` gave MEKK2 WT-MEK5 inactive, MEKK2 mut-MEK5 inactive, CHT allo act inactive, MEKK3 PB1 HTS 126, Mot1-301 SUMO inactive, CHT inh inactive, MEKK2wt confirm inactive, MEKK2mut-MEK5 inactive and MEKK3-MEK5 inh inactive.
`COc1ccc2c(c1)C(=O)N1[C@H]3c4cc(OC)ccc4OC[C@@H]3[C@H](c3ccccc3)[C@]1(C)C(=O)N2` gave CHT allo act inactive, Mot1-301 SUMO inactive and CHT inh inactive.
`O=C(CCNC(=O)c1ccccc1Cl)Nc1ccc2c(c1)OCO2` gave MEKK2 WT-MEK5 inactive, MEKK2 mut-MEK5 inactive, CHT allo act inactive, MEKK3 PB1 HTS inactive, Mot1-301 SUMO inactive and CHT inh inactive.
For COC(=O)c1c(NC(=O)COC(=O)CCc2ccc(S(=O)(=O)N3CCOCC3)cc2)sc2c1CCC2 the results were MEKK2 WT-MEK5 inactive, MEKK2 mut-MEK5 inactive, CHT allo act inactive, MEKK3 PB1 HTS 136, Mot1-301 SUMO inactive, CHT inh inactive, MEKK2wt confirm inactive, MEKK2mut-MEK5 inactive and MEKK3-MEK5 inh inactive.
Cc1nc(SCC(=O)c2cccc([N+](=O)[O-])c2)n[nH]1 was read as MEKK2 WT-MEK5 inactive, MEKK2 mut-MEK5 inactive, CHT allo act inactive, MEKK3 PB1 HTS inactive, Mot1-301 SUMO inactive and CHT inh inactive.
`O=C(CN1C(=O)NC2(CCc3ccccc32)C1=O)Nc1cccc(Cl)c1` (stereo not drawn) gave Mot1-301 SUMO inactive.
Screening COc1ccc(Cl)cc1NC(=O)CN1C(=O)CC(C)S(=O)(=O)c2ccccc21 (stereo not drawn) returned MEKK2 WT-MEK5 inactive, MEKK2 mut-MEK5 inactive, CHT allo act inactive, MEKK3 PB1 HTS inactive, Mot1-301 SUMO inactive and CHT inh inactive.
Screening CCc1ccc(C2=Nn3c(nnc3-c3cccs3)SC2)cc1 returned MEKK2 WT-MEK5 inactive, MEKK2 mut-MEK5 inactive, CHT allo act inactive, MEKK3 PB1 HTS 126.0, Mot1-301 SUMO inactive, CHT inh inactive, MEKK2wt confirm inactive, MEKK2mut-MEK5 inactive and MEKK3-MEK5 inh inactive.
`C=CCNC(=O)c1c(Cl)nc(C)c([N+](=O)[O-])c1C` gave MEKK2 WT-MEK5 inactive, MEKK2 mut-MEK5 inactive, CHT allo act inactive, MEKK3 PB1 HTS 155.0, Mot1-301 SUMO inactive, CHT inh inactive, MEKK2wt confirm inactive, MEKK2mut-MEK5 inactive and MEKK3-MEK5 inh inactive.
COc1ccc(NC(=O)C2CCCN(CCCc3ccccc3)C2)cc1OCC(C)C (stereo not drawn) was read as MEKK2 WT-MEK5 139.0, MEKK2 mut-MEK5 inactive, CHT allo act inactive, MEKK3 PB1 HTS inactive, Mot1-301 SUMO inactive, CHT inh inactive, MEKK2wt confirm inactive, MEKK2mut-MEK5 inactive and MEKK3-MEK5 inh inactive.
For CCOC(=O)C(NC(=O)c1ccccc1)(OCc1ccccc1)C(F)(F)F (stereo not drawn) the results were MEKK2 WT-MEK5 inactive, MEKK2 mut-MEK5 inactive, CHT allo act inactive, MEKK3 PB1 HTS 159, Mot1-301 SUMO inactive, CHT inh inactive, MEKK2wt confirm inactive, MEKK2mut-MEK5 inactive and MEKK3-MEK5 inh inactive.
`COCCN(C(=S)Nc1ccc(OC)cc1)C1CCN(C(C)C)CC1` gave MEKK2 WT-MEK5 inactive, MEKK2 mut-MEK5 inactive, CHT allo act inactive, MEKK3 PB1 HTS 134, Mot1-301 SUMO inactive, CHT inh inactive, MEKK2wt confirm inactive, MEKK2mut-MEK5 inactive and MEKK3-MEK5 inh inactive.
`OCCNCc1cc(Br)ccc1OCc1ccc(Cl)cc1Cl` gave MEKK2 WT-MEK5 145.0, MEKK2 mut-MEK5 35.0, MEKK3 PB1 HTS inactive, MEKK2wt confirm inactive, MEKK2mut-MEK5 inactive and MEKK3-MEK5 inh inactive.
CCOC(=O)c1ccc(Nc2nc(N)c3cc(OC)c(OC)cc3n2)cc1 was read as MEKK2 WT-MEK5 141, MEKK2 mut-MEK5 30, CHT allo act inactive, MEKK3 PB1 HTS inactive, Mot1-301 SUMO inactive, CHT inh inactive, MEKK2wt confirm inactive, MEKK2mut-MEK5 inactive and MEKK3-MEK5 inh inactive.
O=C(CCC(=O)NNC(=O)COc1ccc(Br)cc1Br)NCc1ccccc1 was read as MEKK2 WT-MEK5 inactive, MEKK2 mut-MEK5 inactive, CHT allo act inactive, MEKK3 PB1 HTS inactive, Mot1-301 SUMO inactive and CHT inh inactive.
Cc1ccccc1C(=O)Nc1ccc(C(=O)N/N=C/c2ccc(O)c(Br)c2)cc1 was read as MEKK2 WT-MEK5 inactive, MEKK2 mut-MEK5 inactive, CHT allo act inactive, MEKK3 PB1 HTS inactive, Mot1-301 SUMO inactive and CHT inh inactive.
